The source of these data is PubChem BioAssay AID2592 (National Center for Advancing Translational Sciences (NCATS), 2010).

Records with an inconclusive call do not appear. Activity calls are given as the source filed them. Calls follow the shape of the dose curve; as a rule, active = well fitted inhibition curve with a large enough effect; inconclusive = small, poorly fitted or top-dose-only effect, or effect the other way; inactive = flat fitted curve, though single readings scatter.

Chain of Lysosomal acid glucosylceramidase (Homo sapiens) (P04062 whole entry, looked up): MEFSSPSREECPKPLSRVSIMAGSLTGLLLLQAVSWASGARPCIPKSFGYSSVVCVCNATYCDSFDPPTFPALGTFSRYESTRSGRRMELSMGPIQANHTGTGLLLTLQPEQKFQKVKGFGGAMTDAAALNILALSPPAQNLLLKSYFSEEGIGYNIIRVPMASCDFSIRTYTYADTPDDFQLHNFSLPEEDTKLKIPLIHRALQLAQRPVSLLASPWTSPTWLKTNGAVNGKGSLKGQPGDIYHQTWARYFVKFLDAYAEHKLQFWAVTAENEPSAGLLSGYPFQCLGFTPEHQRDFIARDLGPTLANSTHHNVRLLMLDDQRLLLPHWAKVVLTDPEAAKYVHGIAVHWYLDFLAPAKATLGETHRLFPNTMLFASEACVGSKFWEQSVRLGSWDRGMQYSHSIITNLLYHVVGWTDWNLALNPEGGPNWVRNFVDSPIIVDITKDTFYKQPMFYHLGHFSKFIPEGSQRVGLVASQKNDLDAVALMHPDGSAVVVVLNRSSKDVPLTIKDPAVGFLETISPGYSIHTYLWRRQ

The test addresses Lysosomal acid glucosylceramidase (Homo sapiens) (UniProt P04062). The test can be described thus: qHTS Assay for Inhibitors and Activators of N370S glucocerebrosidase as a Potential Chaperone Treatment of Gaucher Disease: Activity in Non-Mutant Spleen Homogenate. As to conditions: human spleen homogenate GC, 4MU-glucoside fluorescence; series mostly up to 57.5 µM. An excerpt: NIH Chemical Genomics Center [NCGC] NIH Molecular Libraries Probe Production Centers Network [MLPCN] MLPCN Grant: MH086442-01 Assay Submitter (PI): Wei Zheng Glucocerebrosidase (GC) catalyzes the hydrolysis of beta-glucocerebroside to glucose and ceramide in lysosomes. Mutations in the glucocerebrosidase gene result in Gaucher disease, an autosomal recessive lysosomal storage disorder. Many of the mutations encountered in patients with Gaucher disease are missense alterations that may cause misfolding, decreased stability and/or mistrafficking of this lysosomal protein. […] These inhibitors include iminosugar analogs and three non-iminosugar inhibitors identified from a previous HTS of 62,000 compounds with the wild type recombinant enzyme. However, the enhancement of enzyme activity by the chaperone action of an enzyme inhibitor must be balanced against the direct inhibition of the enzyme. An enzyme activator could also function as a chaperone by binding to the enzyme and helping to correct its misfolding and mistrafficking. While activators for GC have not yet been identified, they may have better therapeutic potential than inhibitors. Therefore the discovery and development of chemical activators may provide a new strategy for the chaperone therapy. We have optimized a new assay using N370S mutant GC derived from the spleen of a Gaucher patient. […] In addition, the MLPCN compound library has expanded, which increases the chance of finding new and better probes. This confirmation assay tests for compound activity in spleen homogenate containing wildtype enzyme.
NCGC Assay Protocol Summary: This is a fluorogenic enzyme assay with 4-methylumbelliferyl-beta-D-glucopyranoside as the substrate and wildtype glucocerebrosidase from human spleen homogenate as the enzyme preparation. Upon the hydrolysis of this fluorogenic substrate, the resulting product, […] which can be detected by a standard fluorescence plate reader. Data were normalized to the controls for basal activity (without enzyme) and 100% activity (with enzyme). The AC50 values were determined from concentration-response data modeled with the standard Hill equation. Assay buffer: 50 mM citric acid (titrated with potassium phosphate to pH 5.0), 100 mM potassium chloride, 10 mM sodium chloride, 1 mM magnesium chloride, 0.01% Tween-20. 1536-well assay protocol: (1) Add 2 ul/well of spleen homogenate (27 ug final) (2) Add 23 nL compounds in DMSO solution. The final titration was 0.5 nM to 58 uM. (3) Add 2 ul of substrate (1 mM final) (4) Incubate at 37C for 40 min. (5) Add 2 ul stop solution (1M NaOH and 1M Glycine mixture, pH 10) (6) Detect the assay plate in a ViewLux plate reader (PerkinElmer) with Ex=365 nm and Em=440nm. Keywords: Glucocerebrosidase, beta-glucosidase, Gaucher Disease, pharmacological chaperone, chaperone therapy, high throughput screening, glucocerebrosidase inhibitor, MLSMR, MLSCN, NIH Roadmap, qHTS and NCGC
(In general: Quantitative high-throughput screening tests each substance at several concentrations.)
Take `CC(C)(C)C(=O)OCCNc1nc(-c2ccccc2)nc2ccccc12`: the Potency was 2240 nM (active).
As for `NS(=O)(=O)c1ccc(S(=O)(=O)N2CCN(c3nc(-c4cccs4)nc4ccccc34)CC2)cc1`, the Potency was 5010 nM (active).
Next, `O=S(=O)(c1ccc2ccccc2c1)N1CCN(c2nc(-c3cccs3)nc3ccccc23)CC1`: 282 nM (active); `CC(C)C(C)NC(=O)CSc1nc2scc(-c3ccco3)c2c(=O)n1-c1ccccc1` (stereo not given): “inactive”; `S=C(NCCCc1cnc[nH]1)NCCCN(Cc1ccc(Cl)c(Cl)c1)c1ccc(Br)cn1`: 355 nM (active).
Under `Cc1cc(C)cc(N(CC(=O)NC2CCCCCC2)S(=O)(=O)c2c(C)[nH]c(=O)[nH]c2=O)c1` stands 562 nM (active); under `O=S(=O)(c1ccccc1C(F)(F)F)N1CCN(c2nc(-c3cccs3)nc3ccccc23)CC1`, 398 nM (active); under `O=S(=O)(c1ccc(Cl)cc1)N1CCN(c2nc(-c3cccs3)nc3ccccc23)CC1`, 1000 nM (active).
Under `N#Cc1ccc(S(=O)(=O)N2CCN(c3nc(-c4cccs4)nc4ccccc34)CC2)cc1` stands 2510 nM (active); under `O=S(=O)(c1ccc2c(c1)OCCO2)N1CCN(c2nc(-c3cccs3)nc3ccccc23)CC1`, 447 nM (active).
